The subject of test [1] is RAW-Dual. Description: IRF Lucia reporter activity, fold change vs agonist alone; higher = enhanced IRF activity. Conditions: library stock concentration (final ~1000-fold dilution): 10 mM, agonist: MPLA (TLR4) […]. The method, boiled down: (§1)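 RAW-Dual macrophages were seeded in DMEM at 50,000 cells/well in 384-well plates, given 50 nL of library stock by pin tool, and given a PRR agonist 1 h later. Plates were held at 37 °C, 5% CO2 for 20 hours, after which supernatant was read for IRF by QuantiLuc luminescence and for NF-κB by QuantiBlue absorbance at 620 nm. Reporter activity is expressed as fold change over wells that received agonist alone. A well was called cytotoxic when IncuCyte confluency fell below 70% of agonist controls in both mask sets.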

Test [2] has as its system RAW-Dual. Description: IRF Lucia reporter activity, fold change vs agonist alone; cytotoxicity flag (confluency mask): not cytotoxic; higher = enhanced IRF activity. Summed up:
as §1

In test [3] the test system is RAW-Dual. Description: IRF Lucia reporter activity, fold change vs agonist alone; cytotoxicity flag (confluency mask): cytotoxic (confluency <70% of control); higher = enhanced IRF activity. Summed up:
as §1

Where [4] appears, read: cytotoxicity flag (confluency mask): not cytotoxic.
[5] abbreviates: agonist: 3'3'-cGAMP (STING) 10 ug/mL.
Setting [6] is: cytotoxicity flag (confluency mask): cytotoxic (confluency <70% of control).

Values joined by “and” are separate entries in the source; they are usually repeats but may differ in a detail not shown here. Equal entries are not always repeated. ± gives the standard deviation of the averaged measurements. In all, about 2,900 compounds were measured (“IRF Lucia reporter activity, fold change vs agonist alone”: median about 0.9, highest 2% from about 2.8 on). The full list was thinned out, with the highest values kept by preference.

The values below come from the supplement of paper PMC10037445.

`COc1cc(C(=O)O)ccc1NC(=O)C1NC(CC(C)(C)C)C(C#N)(c2ccc(Cl)cc2F)C1c1cccc(Cl)c1F` (centres undefined): the “IRF Lucia reporter activity” value in the test with RAW-Dual [1] (setting [4]) was determined as 0.67.
Turning to `O=c1cc(-c2ccccc2)oc2cc(OC3OC(CO)C(O)C(O)C3O)c(O)c(O)c12` (centres undefined) (library stock concentration (final ~1000-fold dilution): 10 mM), the figures for the “IRF Lucia reporter activity” value in the test on RAW-Dual [2] (setting [5]) and with RAW-Dual [2] (agonist: LPS (TLR4) 0.1 ug/mL) were 0.862 and 0.849, respectively.
For the compound `CC(NC(=O)c1c(N)nn2cccnc12)c1cc2cccc(C#Cc3cnn(C)c3)c2c(=O)n1-c1ccccc1` (centres undefined) (library stock concentration (final ~1000-fold dilution): 10 mM), the “IRF Lucia reporter activity” value in the test with RAW-Dual [2] (setting [5]) amounted to 0.813; with RAW-Dual [2] (agonist: LPS (TLR4) 0.1 ug/mL), 1.14.
Turning to `CC(Nc1ncnc2[nH]cnc12)c1cc2cccc(Cl)c2c(=O)n1-c1ccccc1` (centres undefined), the “IRF Lucia reporter activity” value with RAW-Dual [1] (setting [4]) is 1.42.
For `CC(Nc1ncnc2[nH]cnc12)c1cc2cccc(Cl)c2c(=O)n1-c1ccccc1` (centres undefined) (library stock concentration (final ~1000-fold dilution): 10 mM), the figures for the “IRF Lucia reporter activity” value in the test with RAW-Dual [2] (setting [5]) and in the test on RAW-Dual [2] (agonist: LPS (TLR4) 0.1 ug/mL) were 0.659 and 0.799, respectively.
`CC(Nc1ncnc(N)c1C#N)c1cc2cccc(-c3ccc(=O)n(C)c3)c2c(=O)n1C(C)C` (centres undefined) (library stock concentration (final ~1000-fold dilution): 10 mM): the entries for the “IRF Lucia reporter activity” value in the test on RAW-Dual [2] (setting [5]) and in the test with RAW-Dual [2] (agonist: LPS (TLR4) 0.1 ug/mL) were 1.14 and 8.45, respectively.
As to `CC(Nc1ncnc(N)c1C#N)c1cc2cccc(-c3ccc(=O)n(C)c3)c2c(=O)n1C(C)C` (centres undefined), the “IRF Lucia reporter activity” value in the test on RAW-Dual [1] (setting [4]) came to 7.07.
With `Cl.Fc1ccc(C2CCNCC2COc2ccc3c(c2)OCO3)cc1` (centres undefined) (library stock concentration (final ~1000-fold dilution): 10 mM), the entries for the “IRF Lucia reporter activity” value with RAW-Dual [2] (setting [5]) and in the test with RAW-Dual [2] (agonist: LPS (TLR4) 0.1 ug/mL) were 0.928 and 1.02, respectively.
For the compound `Cl.Fc1ccc(C2CCNCC2COc2ccc3c(c2)OCO3)cc1` (centres undefined), the “IRF Lucia reporter activity” value in the test with RAW-Dual [1] (setting [4]) was determined as 1.35.
Same read-out and setting: with `OCC1=CC(O)C2C=COC(OC3OC(CO)C(O)C(O)C3O)C12` (centres undefined) the figure was 1.01.
With `OCC1=CC(O)C2C=COC(OC3OC(CO)C(O)C(O)C3O)C12` (centres undefined) (library stock concentration (final ~1000-fold dilution): 10 mM), the “IRF Lucia reporter activity” value in the test with RAW-Dual [2] (setting [5]) came out at 1.05; in the test on RAW-Dual [2] (agonist: LPS (TLR4) 0.1 ug/mL), 1.37.
In the same order, the values of `O=C(O)CCc1c[nH]c2ccccc12` (library stock concentration (final ~1000-fold dilution): 10 mM) are 0.921 and 1.18.
Regarding `c1ccc2c(CCNc3ccc(Nc4ccncc4)cc3)c[nH]c2c1` (library stock concentration (final ~1000-fold dilution): 10 mM), the “IRF Lucia reporter activity” value in the test on RAW-Dual [2] (setting [5]) turned out to be 0.706; in the test on RAW-Dual [2] (agonist: LPS (TLR4) 0.1 ug/mL) it was 0.612.
With `c1ccc2c(CCNc3ccc(Nc4ccncc4)cc3)c[nH]c2c1`, the “IRF Lucia reporter activity” value in the test on RAW-Dual [1] (setting [4]) turned out to be 2.97.
Regarding `OCc1c[nH]c2ccccc12` (library stock concentration (final ~1000-fold dilution): 10 mM), the “IRF Lucia reporter activity” value in the test with RAW-Dual [2] (setting [5]) is 0.803 and 0.565; in the test on RAW-Dual [2] (agonist: LPS (TLR4) 0.1 ug/mL), 0.839 and 0.758.
Consider `OCc1c[nH]c2ccccc12`, for which the “IRF Lucia reporter activity” value in the test on RAW-Dual [1] (setting [4]) stood at 1.07 ± 0.022.
As for `CN1CC2c3ccccc3Oc3ccc(Cl)cc3C2C1.O=C(O)/C=C\C(=O)O` (centres undefined), in the test on RAW-Dual [1] (setting [6]), the “IRF Lucia reporter activity” value came out at 1.95.
As to `CN1CC2c3ccccc3Oc3ccc(Cl)cc3C2C1.O=C(O)/C=C\C(=O)O` (centres undefined) (library stock concentration (final ~1000-fold dilution): 10 mM), the “IRF Lucia reporter activity” value is 0.746 in the test with RAW-Dual [3] (setting [5]) and 0.716 with RAW-Dual [3] (agonist: LPS (TLR4) 0.1 ug/mL).
Regarding `O=[N+]([O-])c1ccc(Sc2cccc[n+]2[O-])c2nonc12` (library stock concentration (final ~1000-fold dilution): 10 mM), the “IRF Lucia reporter activity” value in the test with RAW-Dual [3] (setting [5]) was 0.262; in the test on RAW-Dual [3] (agonist: LPS (TLR4) 0.1 ug/mL) it was 0.0128.
Consider `C#CCN(C)CCCOc1ccc(Cl)cc1Cl.Cl`, for which the “IRF Lucia reporter activity” value with RAW-Dual [1] (setting [4]) was found to be 1.12.
Take `C#CCN(C)CCCOc1ccc(Cl)cc1Cl.Cl` (library stock concentration (final ~1000-fold dilution): 10 mM): the “IRF Lucia reporter activity” value in the test on RAW-Dual [2] (setting [5]) is 1.06; with RAW-Dual [2] (agonist: LPS (TLR4) 0.1 ug/mL), 1.19.
Regarding `O=C(Nc1cc(C(F)(F)F)ccc1C(F)(F)F)c1cc(Br)ccc1O` (library stock concentration (final ~1000-fold dilution): 10 mM), the “IRF Lucia reporter activity” value is 0.0368 in the test with RAW-Dual [3] (setting [5]) and 4.46 with RAW-Dual [3] (agonist: LPS (TLR4) 0.1 ug/mL).
As for `CC(ONC(=O)c1cc(C(F)(F)F)cc(C(F)(F)F)c1)C(=O)Nc1ccc(Cl)cc1` (centres undefined) (library stock concentration (final ~1000-fold dilution): 10 mM), the “IRF Lucia reporter activity” value with RAW-Dual [2] (setting [5]) and in the test on RAW-Dual [2] (agonist: LPS (TLR4) 0.1 ug/mL) was 0.52 throughout.
In the case of `CC12C=CC(=O)NC1CCC1C2CCC2(C)C(C(=O)Nc3cc(C(F)(F)F)ccc3C(F)(F)F)CCC12` (centres undefined), the “IRF Lucia reporter activity” value in the test on RAW-Dual [1] (setting [4]) worked out at 1.08.
Turning to `O=C(Nc1ccc([N+](=O)[O-])cc1Cl)c1cc(Cl)ccc1O`, the “IRF Lucia reporter activity” value in the test on RAW-Dual [1] (setting [4]) stood at 0.899.
Consider `CC12C=CC(=O)NC1CCC1C2CCC2(C)C(C(=O)Nc3cc(C(F)(F)F)ccc3C(F)(F)F)CCC12` (centres undefined) (library stock concentration (final ~1000-fold dilution): 10 mM), for which the “IRF Lucia reporter activity” value with RAW-Dual [2] (setting [5]) came out at 1.22; in the test with RAW-Dual [2] (agonist: LPS (TLR4) 0.1 ug/mL), 1.38.
As to `O=C(Nc1cc(C(F)(F)F)cc(C(F)(F)F)c1)c1cc(Cl)ccc1O` (library stock concentration (final ~1000-fold dilution): 10 mM), the “IRF Lucia reporter activity” value was 0.03 and 0.0207 in the test with RAW-Dual [3] (setting [5]); 3.59 and 3.92 in the test on RAW-Dual [3] (agonist: LPS (TLR4) 0.1 ug/mL).
Turning to `O=C(Nc1cc(C(F)(F)F)cc(C(F)(F)F)c1)c1cc(Cl)ccc1O`, in the test on RAW-Dual [1] (setting [6]), the “IRF Lucia reporter activity” value stood at 3.54 ± 1.7.
Turning to `O=C(Nc1cc(C(F)(F)F)ccc1N1CCCCC1)c1ccncc1` (library stock concentration (final ~1000-fold dilution): 10 mM), the “IRF Lucia reporter activity” value was determined as 1.05 in the test on RAW-Dual [2] (setting [5]) and 0.874 with RAW-Dual [2] (agonist: LPS (TLR4) 0.1 ug/mL).
Consider `O=C(Nc1ccc([N+](=O)[O-])cc1Cl)c1cc(Cl)ccc1O` (library stock concentration (final ~1000-fold dilution): 10 mM), for which the “IRF Lucia reporter activity” value amounted to 0.354 in the test with RAW-Dual [2] (setting [5]) and 2.53 in the test with RAW-Dual [2] (agonist: LPS (TLR4) 0.1 ug/mL).
For the compound `O=C(Nc1cc(C(F)(F)F)ccc1N1CCCCC1)c1ccncc1`, the “IRF Lucia reporter activity” value with RAW-Dual [1] (setting [4]) was 1.18.
